The text below walks through data of PubChem BioAssay (EPA / NIEHS).

The source made the active and inactive calls. How the source made its calls: active means hit-call score of the fitted dose curve at least 0.9, where 1 is the maximum; inactive means score below 0.9.

What all share (settings): mRNA level, 48 h; actives raise or lower the signal
Read-out in assay [1]: Early growth response protein 1 (EGR1) transcription factor, EGR1 (gene 1958)
Put plainly: LTEA_HepaRG_EGR1: Life Technologies and Expression Analysis (LTEA) Assay for Early growth response protein 1 (EGR1) transcription factor using HepaRG (AID 2283490). In a few lines:
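Differentiated human HepaRG cells in serum-free induction medium were exposed in duplicate for 48 h to eight concentrations (top 100 uM, half-log steps) in 0.5% DMSO. EGR1 mRNA was quantified by qRT-PCR, normalized to ACTB, GAPDH and POLR2A, and fitted bidirectionally versus DMSO.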

Read-out in assay [2]: Ezrin (EZR), EZR (gene 7430)
Put plainly: LTEA_HepaRG_EZR: Life Technologies and Expression Analysis (LTEA) Assay for Ezrin (EZR) using HepaRG (AID 2283491). In a few lines:
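Differentiated human HepaRG cells, 48 h after plating, were exposed in serum-free induction medium for 48 hours to eight half-log concentrations up to 100 uM in 0.5% DMSO. EZR mRNA was measured by TaqMan qRT-PCR, normalized to ACTB, GAPDH and POLR2A, and fitted bidirectionally against DMSO.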

Read-out in the next assay: CYP3A5 (gene 1577)
Put plainly: LTEA_HepaRG_CYP3A5: Life Technologies and Expression Analysis (LTEA) Assay for CYP3A5 using HepaRG (AID 2283493). In a few lines: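 Differentiated HepaRG cells in serum-free induction medium were dosed 48 h with test chemicals (8-point half-log series, top 100 uM, 0.5% DMSO, duplicate). CYP3A5 mRNA measured by qRT-PCR, normalized to ACTB, GAPDH, POLR2A; bidirectional fit versus DMSO.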

Read-out in assay [3]: Fatty Acid-Binding Protein 1 (FABP1), FABP1 (gene 2168)
Briefly: LTEA_HepaRG_FABP1: Life Technologies and Expression Analysis (LTEA) Assay for Fatty Acid-Binding Protein 1 (FABP1) using HepaRG (AID 2283494). In short, it runs like this:
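Differentiated human HepaRG cells were exposed in duplicate for 48 h in serum-free induction medium to 8-point half-log concentration series topping at 100 uM in 0.5% DMSO. FABP1 mRNA measured by TaqMan qRT-PCR, normalized to ACTB/GAPDH/POLR2A; bidirectional fit versus DMSO.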

Read-out in assay [4]: Cytochrome P450 4A22 (Homo sapiens) (UniProt Q5TCH4)
Briefly: LTEA_HepaRG_CYP4A22: Life Technologies and Expression Analysis (LTEA) Assay for Cytochrome P450 4A22 (CYP4A22) using HepaRG (AID 2283495). In a few lines: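 Differentiated HepaRG cells in serum-free induction medium exposed 48 h in duplicate to eight half-log concentrations up to 100 uM in 0.5% DMSO. CYP4A22 mRNA quantified by TaqMan qRT-PCR, normalized to ACTB, GAPDH and POLR2A; bidirectional fit versus DMSO.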

Read-out in assay [5]: Glutathione S-Transferase (GSTA2), GSTA2 (gene 2939)
Briefly: LTEA_HepaRG_GSTA2: Life Technologies and Expression Analysis (LTEA) Assay for Glutathione S-Transferase (GSTA2) using HepaRG (AID 2283497). In a few lines: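 Human HepaRG cells, plated 48 h, then exposed in serum-free induction medium for 48 h to eight half-log concentrations up to 100 uM in 0.5% DMSO, duplicate. GSTA2 mRNA by qRT-PCR, normalized to ACTB/GAPDH/POLR2A; bidirectional fit versus DMSO.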

Read-out in assay [6]: Glutamate-cysteine ligase catalytic (GCLC), GCLC (gene 2729)
Put plainly: LTEA_HepaRG_GCLC: Life Technologies and Expression Analysis (LTEA) Assay for Glutamate-cysteine ligase catalytic (GCLC) using HepaRG (AID 2283498). In a few lines: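 Differentiated human HepaRG cells, plated 48 h then switched to serum-free induction medium, were exposed in duplicate for 48 h to 8 half-log concentrations topping at 100 uM in 0.5% DMSO. GCLC mRNA was quantified by qRT-PCR against ACTB, GAPDH and POLR2A.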

Read-out in assay [7]: growth arrest and DNA damage 45 (GADD45G), GADD45G (gene 10912)
Briefly: LTEA_HepaRG_GADD45G: Life Technologies and Expression Analysis (LTEA) Assay for growth arrest and DNA damage 45 (GADD45G) using HepaRG (AID 2283499). In a few lines: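 Differentiated human HepaRG cells, 48 h post-plating, exposed 48 h in serum-free induction medium to 8 half-log concentrations (top 100 uM, 0.5% DMSO) in duplicate. GADD45G mRNA measured by Fluidigm TaqMan qRT-PCR, normalized to ACTB, GAPDH, POLR2A; bidirectional fit versus DMSO.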

Read-out in assay [8]: Glutamate-cysteine ligase regulatory (GCLM), GCLM (gene 2730)
Briefly: LTEA_HepaRG_GCLM: Life Technologies and Expression Analysis (LTEA) Assay for Glutamate-cysteine ligase regulatory (GCLM) using HepaRG (AID 2283500). In short, it runs like this:
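Differentiated human HepaRG cells exposed 48 h in serum-free induction medium to 8-point half-log concentrations (top 100 uM, 0.5% DMSO), in duplicate. GCLM mRNA quantified by qRT-PCR, normalized to ACTB, GAPDH, POLR2A; bidirectional fitting versus DMSO.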

Read-out in assay [9]: Glutathione S-transferase M3 (GSTM3), GSTM3 (gene 2947)
Briefly: LTEA_HepaRG_GSTM3: Life Technologies and Expression Analysis (LTEA) Assay for Glutathione S-transferase M3 (GSTM3) using HepaRG (AID 2283501). In a few lines: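 Differentiated human HepaRG cells were exposed in duplicate for 48 h in serum-free induction medium, 8 points from 100 uM top in half-log steps, 0.5% DMSO. GSTM3 mRNA was measured by TaqMan qRT-PCR, normalized to ACTB, GAPDH and POLR2A; bidirectional fit versus DMSO.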

Read-out in assay [10]: Heat shock 70 kDa protein 1 (HSPA1A), gene 3303
Briefly: LTEA_HepaRG_HSPA1A: Life Technologies and Expression Analysis (LTEA) Assay for Heat shock 70 kDa protein 1 (HSPA1A) using HepaRG (AID 2283502). In a few lines: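 Differentiated human HepaRG cells in serum-free induction medium were exposed in duplicate for 48 h to eight concentrations (top 100 uM, half-log steps, 0.5% DMSO). HSPA1A mRNA was quantified by qRT-PCR, normalized to ACTB, GAPDH and POLR2A, and fitted bidirectionally against DMSO.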

Read-out in assay [11]: 3-Hydroxy-3-Methylglutaryl-CoA Synthase 2 (HMGCS2), HMGCS2 (gene 3158)
Briefly: LTEA_HepaRG_HMGCS2: Life Technologies and Expression Analysis (LTEA) Assay for 3-Hydroxy-3-Methylglutaryl-CoA Synthase 2 (HMGCS2) using HepaRG (AID 2283504). In short, it runs like this: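 Human HepaRG cells in serum-free induction medium were exposed in duplicate for 48 h to 8-point half-log series from 100 uM top in 0.5% DMSO. HMGCS2 mRNA measured by TaqMan qRT-PCR, normalised to ACTB, GAPDH, POLR2A; bidirectional fit versus DMSO.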

Read-out in the next assay: HGF (gene 3082)
Put plainly: LTEA_HepaRG_HGF: Life Technologies and Expression Analysis (LTEA) Assay for Hepatocyte Growth Facto (HGF) using HepaRG (AID 2283505). In a few lines:
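Differentiated HepaRG cells in serum-free induction medium exposed 48 h in duplicate, 8 half-log concentrations from 100 uM in 0.5% DMSO. HGF mRNA by qRT-PCR, normalised to ACTB, GAPDH, POLR2A; bidirectional fitting.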

Read-out in assay [12]: Insulin Like Growth Factor 1 (IGF1), IGF1 (gene 3479)
Briefly: LTEA_HepaRG_IGF1: Life Technologies and Expression Analysis (LTEA) Assay for Insulin Like Growth Factor 1 (IGF1) using HepaRG (AID 2283506). In a few lines:
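Differentiated human HepaRG cells were dosed for 48 h in serum-free induction medium with 0.5% DMSO, eight half-log concentrations up to 100 uM, in duplicate. IGF1 mRNA was quantified by qRT-PCR normalized to ACTB, GAPDH, POLR2A; bidirectional fitting versus DMSO.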

Read-out in assay [13]: Insulin-like growth factor-binding protein 1 (IGFBP1), IGFBP1 (gene 3484)
Put plainly: LTEA_HepaRG_IGFBP1: Life Technologies and Expression Analysis (LTEA) Assay for Insulin-like growth factor-binding protein 1 (IGFBP1) using HepaRG (AID 2283508). In short, it runs like this: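 HepaRG cells, plated 48 h then switched to serum-free induction medium, exposed in duplicate for 48 h to 8-point half-log series from 100 uM in 0.5% DMSO. mRNA measured by qRT-PCR, normalized to ACTB/GAPDH/POLR2A; bidirectional fit versus DMSO.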

Read-out in assay [14]: Interleukin 6 (IL6), IL6 (gene 3569)
Put plainly: LTEA_HepaRG_IL6: Life Technologies and Expression Analysis (LTEA) Assay for Interleukin 6 (IL6) using HepaRG (AID 2283509). In a few lines: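 Differentiated human HepaRG cells, plated 48 h then switched to serum-free induction medium, were exposed in duplicate for 48 h to eight half-log concentrations up to 100 uM in 0.5% DMSO. IL6 mRNA measured by qRT-PCR, normalized to ACTB/GAPDH/POLR2A.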

Read-out in assay [15]: Interleukin 6 Receptor (IL6R), IL6R (gene 3570)
Put plainly: LTEA_HepaRG_IL6R: Life Technologies and Expression Analysis (LTEA) Assay for Interleukin 6 Receptor (IL6R) using HepaRG (AID 2283510).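 On AC50: TaqMan qRT-PCR signal normalized to ACTB GAPDH and POLR2A housekeeping genes.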 In a few lines: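 Differentiated human HepaRG cells, plated 48 h then switched to serum-free induction medium, were dosed in duplicate for 48 h at eight half-log concentrations up to 100 uM in 0.5% DMSO. IL6R mRNA quantified by qRT-PCR, normalized to ACTB/GAPDH/POLR2A; bidirectional fit versus DMSO.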

Read-out in assay [16]: Potassium channel subfamily K member 1 (KCNK1), KCNK1 (gene 3775)
Briefly: LTEA_HepaRG_KCNK1: Life Technologies and Expression Analysis (LTEA) Assay for Potassium channel subfamily K member 1 (KCNK1) using HepaRG (AID 2283511). In short, it runs like this: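 Differentiated human HepaRG cells in serum-free induction medium were exposed in duplicate for 48 h to 8 half-log concentrations up to 100 uM in 0.5% DMSO. KCNK1 mRNA was measured by TaqMan qRT-PCR, normalized to ACTB, GAPDH and POLR2A, and fitted bidirectionally versus DMSO.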

Read-out in assay [17]: Keratin 19 (KRT19), KRT19 (gene 3880)
Put plainly: LTEA_HepaRG_KRT19: Life Technologies and Expression Analysis (LTEA) Assay for Keratin 19 (KRT19) using HepaRG (AID 2283512). In a few lines:
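Differentiated HepaRG cells in serum-free induction medium, exposed 48 h in duplicate to 8 half-log concentrations up to 100 uM in 0.5% DMSO. KRT19 mRNA by qRT-PCR, normalized to ACTB, GAPDH, POLR2A; bidirectional fit vs DMSO.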

Read-out in assay [18]: Hypoxia-inducible factor 1-alpha (Homo sapiens) (UniProt Q16665)
Briefly: LTEA_HepaRG_HIF1A: Life Technologies and Expression Analysis (LTEA) Assay for Hypoxia-inducible factor 1 (HIF1A) Trancription factor using HepaRG (AID 2283503). In a few lines: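 HepaRG, 48 h exposure, 8-pt half-log series from 100 uM, 0.5% DMSO vehicle, duplicates. Readout: HIF1A transcript by qRT-PCR (Fluidigm array), housekeeping-normalised. Bidirectional curve fit vs DMSO baseline.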

Sequence of Hypoxia-inducible factor 1-alpha (Homo sapiens) (Q16665 whole entry, looked up): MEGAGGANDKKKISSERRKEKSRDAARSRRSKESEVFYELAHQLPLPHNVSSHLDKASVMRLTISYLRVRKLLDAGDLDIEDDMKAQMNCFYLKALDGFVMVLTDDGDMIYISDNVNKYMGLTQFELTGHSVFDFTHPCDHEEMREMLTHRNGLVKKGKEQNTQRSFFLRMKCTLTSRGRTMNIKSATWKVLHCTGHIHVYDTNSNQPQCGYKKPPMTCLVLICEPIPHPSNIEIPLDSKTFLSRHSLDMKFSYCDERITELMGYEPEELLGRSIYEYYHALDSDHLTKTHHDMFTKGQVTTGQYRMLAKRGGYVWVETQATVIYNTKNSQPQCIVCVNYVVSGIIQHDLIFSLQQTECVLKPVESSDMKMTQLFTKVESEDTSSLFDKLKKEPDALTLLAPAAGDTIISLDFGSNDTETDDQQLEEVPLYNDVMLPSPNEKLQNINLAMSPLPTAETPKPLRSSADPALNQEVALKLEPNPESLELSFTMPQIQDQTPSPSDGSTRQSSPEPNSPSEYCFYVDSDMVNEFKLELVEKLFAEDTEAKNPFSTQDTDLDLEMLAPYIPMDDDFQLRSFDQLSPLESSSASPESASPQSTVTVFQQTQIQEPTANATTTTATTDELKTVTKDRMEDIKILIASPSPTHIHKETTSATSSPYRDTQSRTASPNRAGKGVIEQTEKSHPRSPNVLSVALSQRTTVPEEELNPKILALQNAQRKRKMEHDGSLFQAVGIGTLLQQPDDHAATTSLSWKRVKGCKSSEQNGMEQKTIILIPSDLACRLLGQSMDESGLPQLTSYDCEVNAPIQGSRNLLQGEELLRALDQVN

For the compound `CCC(C)c1ccccc1O` (stereo not drawn), the compound was called inactive (in [1]; in assay [2]; with CYP3A5 (gene 1577); in assay [3]; in [4]; in assay [5]). Moreover, the call in [6], in assay [7], in assay [8], in assay [9], in [10] and in [11] was inactive. The outcome (with HGF (gene 3082); in [12]; in assay [13]; in assay [14]; in assay [15]; in assay [16]) was inactive. In addition, the compound was classed as inactive in assay [17].

Regarding `CN(Cc1cnc2nc(N)nc(N)c2n1)c1ccc(C(=O)N[C@@H](CCC(=O)O)C(=O)O)cc1`, the AC50 in assay [1] was 0.121 µM (active); with CYP3A5 (gene 1577), 0.0985 µM (active); in assay [3] it was 0.322 µM (active); in assay [5], 0.264 µM (active). For the same compound, the compound was called inactive in assay [2], in [4], in [6], in assay [7], in [8] and in assay [9]. For the same compound, the compound was called inactive (in [11]; with HGF (gene 3082); in assay [12]; in assay [13]; in assay [14]; in [15]). Further, the call in assay [16] and in assay [17] was inactive.

Regarding `N=C(N)c1ccc(OCCCCCOc2ccc(C(=N)N)cc2)cc1`, the AC50 was 27.1 µM (active) in assay [1]; 4.05 µM (active) in assay [3]; 3.87 µM (active) in assay [4]; 7.03 µM (active) in assay [5]; 27.9 µM (active) in [6]; 4.37 µM (active) in [7]. Also, the AC50 in [9] is 5.05 µM (active); in [10] it was 26.5 µM (active); in assay [18] it was 4.28 µM (active); in assay [11], 7.77 µM (active); in the assay with HGF (gene 3082) it was 13.8 µM (active); in [12], 11.1 µM (active). For the same compound, the AC50 in assay [13] was 3.52 µM (active); in assay [14], 9.85 µM (active); in assay [15] it was 29.3 µM (active); in assay [17], 31 µM (active). The outcome in assay [2], in assay [8] and in assay [16] was inactive.

Consider `CCCCCCCCCCCCOS(=O)(=O)O`, for which the compound was classed as inactive (in assay [1]; in assay [2]; with CYP3A5 (gene 1577); in assay [6]; in [7]; in [8]). Moreover, the call (in assay [9]; in assay [18]; with HGF (gene 3082); in assay [14]; in assay [16]) was inactive. Moreover, the AC50 in assay [3] was 87.6 µM (active); in assay [10], 50 µM (active); in assay [11], 86.6 µM (active); in [13], 79.1 µM (active); in assay [15], 93.1 µM (active); in [17], 79.9 µM (active).
